Source: PubChem BioAssay (several laboratories)
Most compounds without a hit are left out; they make up all but 6.1% or so of the library.
Hsp90 inh: displaces geldanamycin probe from tumor Hsp90. P07900. NCI-N417 lysate Hsp90, Cy3B-geldanamycin FP displacement. inhibition, % at 30 µM. 64,000 compounds, 0.35% hits;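 active = inhibition above 50%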
M1 ag: agonists of M1 muscarinic receptor. CHO-M1 cells, Fluo-4 calcium fluorescence, agonist mode; hits give high values. B-score at 10 µM. 64,000 compounds, 3% hits. AID 626;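 active = fluorescence rise, raw or as B-score row- and column-corrected plate score, outside the 99.7% band of its plate's samples, either direction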
DUSP1 inh: inhibitors of human MKP-1 phosphatase; inhibition, %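 (compounds tested at a single concentration somewhere between 10 and 100 µM)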; P28562; 65,000 compounds, 0.15% hits; recombinant MKP-1, OMFP hydrolysis fluorescence; AID 374;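 active = inhibition above about 50%, limit read from the data; inconclusive = inhibition over screen mean plus 3 SD, below that limit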
Target sequence (P28562 whole entry, looked up): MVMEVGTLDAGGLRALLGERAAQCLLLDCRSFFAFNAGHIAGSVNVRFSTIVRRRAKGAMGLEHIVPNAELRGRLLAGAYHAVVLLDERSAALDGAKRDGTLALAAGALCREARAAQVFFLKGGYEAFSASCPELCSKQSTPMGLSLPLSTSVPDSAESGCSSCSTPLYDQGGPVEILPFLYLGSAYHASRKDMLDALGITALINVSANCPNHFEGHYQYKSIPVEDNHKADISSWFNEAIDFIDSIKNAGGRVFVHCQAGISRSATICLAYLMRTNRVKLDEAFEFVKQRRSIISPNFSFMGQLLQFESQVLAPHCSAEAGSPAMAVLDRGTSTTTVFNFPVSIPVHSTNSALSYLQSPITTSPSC
M1 antagonist: blocks the rat M1 muscarinic receptor response to acetylcholine; B-score at 10 µM; CHO-M1 cells, Fluo-4 calcium, ACh EC80 antagonist mode; hits give low values; 64,000 compounds, 3.4% hits; P08482;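 active = calcium fluorescence response, raw or row-and-column corrected B-score, differing from the plate sample mean either way at a set confidence level, mostly lower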
Cdc25B block: human M-phase inducer phosphatase 2 inhibition; P30305; recombinant Cdc25B, OMFP fluorescence Ex485/Em525; inhibition, %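 (compounds tested at 10 µM final in the well)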; 65,000 compounds, 0.1% hits; AID 368; in the data active = inhibition above about 50%
MMP13 inh: blocks human MMP13 activity; MMP-13 fTHP FRET cleavage, Mca fluorescence; inhibition, % at 4 µM; 65,000 compounds, 0.07% hits; AID 570;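 active = inhibition above the mean of compound-free control plate wells plus 3 SD, cut at about 14% in these data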
M1 ag confirm: rat M1 muscarinic agonism, confirmation. shares compounds with M1 ag. CHO-M1 cells, Fluo-4 calcium fluorescence, agonist mode; actives lie on both sides. fluorescence change (max-min) at 10 µM. 1,700 compounds, 19% hits;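 active = fluorescence change differs from the solvent-only DMSO control mean at a set confidence level in both duplicate runs; inconclusive = differs from solvent-only control mean in just one of two runs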;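 also: an EC20 dose of acetylcholine follows compound addition during the same imaging run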
M4 ag counter: activates rat M4 receptor in counter-screen for M1 agonists; 1,700 compounds, 9% hits; fluorescence change (max-min) at 10 µM; shares compounds with M1 ag; CHO M4/Gqi5 cells, Fluo-4 calcium fluorescence, agonist mode; actives lie on both sides;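 active = fluorescence change differing from the plate's solvent-only control wells at 99.7% confidence in both duplicates, whether higher or lower; inconclusive = differs from solvent controls in only one of two duplicates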
Hits are given with their value.

How did CCOC(=O)N1CCN(C(=O)Nc2ccc(Cl)cc2Cl)CC1 do in these assays?
Hsp90 inh: inactive; M1 ag: inactive; DUSP1 inh: inactive; M1 antagonist: inactive; Cdc25B block: inactive; MMP13 inh: inactive

How did Cc1ccc2c(c1)nnn2C1CCN(S(=O)(=O)c2cccc(S(=O)(=O)N(C)C)c2)CC1 do in these assays?
Hsp90 inh: inactive; M1 ag: 4.9; DUSP1 inh: inactive; M1 antagonist: inactive; Cdc25B block: inactive; MMP13 inh: inactive; M1 ag confirm: inconclusive; M4 ag counter: inactive

What do the screens show for `CCOC(=O)C1C(=O)CC(C)(O)C(C(=O)OCC)C1/C=C/c1ccccc1` (configuration not stated)?
Hsp90 inh: inactive; M1 ag: 2.86; DUSP1 inh: inactive; M1 antagonist: inactive; Cdc25B block: inactive; MMP13 inh: inactive; M1 ag confirm: inactive; M4 ag counter: inactive

Results for O=c1c(-c2nc3ccccc3o2)c2oc3ccccc3n2c2ccccc12 ?
Hsp90 inh: inactive; M1 ag: 11.7; DUSP1 inh: inactive; M1 antagonist: -4.66; Cdc25B block: inactive; MMP13 inh: inactive; M1 ag confirm: inconclusive; M4 ag counter: inactive

What do the screens show for `CC(=O)c1cccc(-n2nnnc2SCC(=O)Nc2cccc(NC(=O)c3ccco3)c2)c1`?
Hsp90 inh: inactive; M1 ag: 3.6; DUSP1 inh: inactive; M1 antagonist: inactive; Cdc25B block: inactive; MMP13 inh: inactive; M1 ag confirm: inactive; M4 ag counter: inconclusive

What do the screens show for `NCCCCN`?
Hsp90 inh: inactive

What do the screens show for `C=CCn1c(=O)/c(=C/c2ccc(O)cc2)s/c1=C(/C#N)c1nnc2n1CCCCC2`?
Hsp90 inh: inactive; M1 ag: 43; DUSP1 inh: inactive; M1 antagonist: inactive; Cdc25B block: inactive; MMP13 inh: inactive; M1 ag confirm: 90; M4 ag counter: inconclusive

What do the screens show for `CCN(CC)c1ccc(-c2nn3c(-c4cccnc4)nnc3s2)cc1`?
Hsp90 inh: inactive; M1 ag: 8.57; DUSP1 inh: inactive; M1 antagonist: -6.21; Cdc25B block: inactive; MMP13 inh: inactive; M1 ag confirm: inactive; M4 ag counter: inactive

Results for CC1(C)Cc2c(C#N)c(N3CCOCC3)nc(Cc3ccccc3)c2CO1 ?
Hsp90 inh: inactive; M1 ag: 4.22; DUSP1 inh: inactive; M1 antagonist: inactive; Cdc25B block: inactive; MMP13 inh: inactive; M1 ag confirm: inactive; M4 ag counter: inconclusive

How did Cc1ccc2cc(C#N)c(N3CCCN(C(=O)C4CCCO4)CC3)nc2c1C (configuration not stated) do in these assays?
Hsp90 inh: inactive; M1 ag: 4.12; DUSP1 inh: inactive; M1 antagonist: inactive; Cdc25B block: inactive; MMP13 inh: inactive; M1 ag confirm: inactive; M4 ag counter: inactive

What do the screens show for `COc1ccc(Cn2nnnc2C(c2cc3cc(C)ccc3[nH]c2=O)N2CCOCC2)cc1` (configuration not stated)?
Hsp90 inh: inactive; M1 ag: inactive; DUSP1 inh: inactive; M1 antagonist: inactive; Cdc25B block: inactive; MMP13 inh: inactive

Results for C=CCn1c(=O)/c(=C\c2ccsc2)s/c1=C(/C#N)C(=O)NCCN1CCOCC1 ?
Hsp90 inh: inactive; M1 ag: inactive; DUSP1 inh: inactive; M1 antagonist: inactive; Cdc25B block: inactive; MMP13 inh: inactive

How did CCCCc1cc(O)c(CCCC)c(O)c1 do in these assays?
Hsp90 inh: inactive; M1 ag: 37.3; DUSP1 inh: inactive; M1 antagonist: -3.31; Cdc25B block: inactive; MMP13 inh: inactive; M1 ag confirm: 275; M4 ag counter: 320

What do the screens show for `COc1ccc2nc(N3CCCC3)c(C#N)cc2c1`?
Hsp90 inh: inactive; M1 ag: 91.7; DUSP1 inh: inactive; M1 antagonist: inactive; Cdc25B block: inactive; MMP13 inh: inactive; M1 ag confirm: 1016; M4 ag counter: 1175

What do the screens show for `CCOC(=O)C1CCN(C(c2cc3c(C)ccc(C)c3[nH]c2=O)c2nnnn2C2CCCCC2)CC1` (configuration not stated)?
Hsp90 inh: inactive; M1 ag: 2.58; DUSP1 inh: inactive; M1 antagonist: inactive; Cdc25B block: inactive; MMP13 inh: inactive; M1 ag confirm: -32.6; M4 ag counter: inactive

What do the screens show for `O=C(Nc1ccc(O)cc1)c1ccc(C(=O)c2ccccc2)o1`?
Hsp90 inh: inactive; M1 ag: inactive; DUSP1 inh: inactive; M1 antagonist: inactive; Cdc25B block: inactive; MMP13 inh: inactive

What do the screens show for `CCCN1C(=O)c2ccc(C(=O)NC3CCCCC3)cc2C1=O`?
Hsp90 inh: inactive; M1 ag: inactive; DUSP1 inh: inactive; M1 antagonist: inactive; Cdc25B block: inactive; MMP13 inh: inactive

What do the screens show for `O=C(NC1CCCCC1)C1CCCN(c2nnnn2-c2ccccc2)C1` (configuration not stated)?
Hsp90 inh: inactive; M1 ag: inactive; DUSP1 inh: inactive; M1 antagonist: inactive; Cdc25B block: inactive; MMP13 inh: inactive

Results for O=C(CN1C(=O)c2ccccc2C1=O)Nc1ccccc1C(=O)N1CCCC1 ?
Hsp90 inh: inactive; M1 ag: inactive; DUSP1 inh: inactive; M1 antagonist: inactive; Cdc25B block: inactive; MMP13 inh: inactive

What do the screens show for `CCOc1ccc2nc(SCC(=O)Nc3ncccn3)[nH]c2c1`?
Hsp90 inh: inactive; M1 ag: inactive; DUSP1 inh: inactive; M1 antagonist: inactive; Cdc25B block: inactive; MMP13 inh: inactive

How did O=c1c(C=NCCCn2ccnc2)c(-c2ccccc2)[nH]n1-c1nc2ccccc2s1 do in these assays?
Hsp90 inh: inactive; M1 ag: 5.24; DUSP1 inh: inactive; M1 antagonist: inactive; Cdc25B block: inactive; MMP13 inh: inactive; M1 ag confirm: inactive; M4 ag counter: inactive

What do the screens show for `CCOC(=O)c1c(NC(=O)CSc2nnc(CNC(=O)c3ccco3)n2C)sc2c1CCC2`?
Hsp90 inh: inactive; M1 ag: inactive; DUSP1 inh: inactive; M1 antagonist: inactive; Cdc25B block: inactive; MMP13 inh: inactive

What do the screens show for `COc1cc(NC(C)CCCN)c2ncccc2c1Oc1ccc(Cl)cc1` (configuration not stated)?
Hsp90 inh: inactive

What do the screens show for `Nc1cccc2c1C(=O)N(C(=O)c1ccc(S(=O)(=O)N3CCCCCC3)cc1)C2=O`?
Hsp90 inh: inactive; M1 ag: 7.5; DUSP1 inh: inactive; M1 antagonist: inactive; Cdc25B block: inactive; MMP13 inh: inactive; M1 ag confirm: inactive; M4 ag counter: inactive
